Experimental data published in PubChem BioAssay (NCI).
Where “and” joins values, the source holds several entries; their conditions need not be identical. Identical values can stand only once. Compounds without any hit were thinned out: in the full panel of roughly 79,000, 15% have a hit. The source holds several records for some structures; these can differ, active in one and inactive in another. Calls of active or inactive are those of the source. Rule as the data show it: active = growth inhibition above about 70%; inactive = the rest.

What was measured:
[1] = NCI Yeast Anticancer Drug Screen. Data for the rad52 strain (AID 147);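 also: 0% = growth of vehicle-treated control cultures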; conditions: S. cerevisiae rad52 mutant growth inhibition, stronger effect = higher value
Outline: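 Read-out: growth inhibition versus vehicle-treated controls. Cells were a DNA repair-deficient yeast strain treated with compounds.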

[2] = NCI Yeast Anticancer Drug Screen. Data for the wt1 strain (AID 149);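 also: 0% = growth of vehicle-treated wt1 cultures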; conditions: S. cerevisiae wt1 strain (SPY 50644) growth inhibition, stronger effect = higher value
Outline: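 Each compound is tested on wt1 yeast and the loss of growth versus vehicle gives the inhibition value.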

[3] = NCI Yeast Anticancer Drug Screen. Data for the rad50EPP+ strain (AID 151);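 also: 0% = growth of vehicle-treated control cultures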; conditions: S. cerevisiae rad50 mutant strain, stronger effect = higher value
Outline: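 Growth inhibition read against vehicle controls in rad50EPP+ yeast, a strain altered in DNA damage repair, after compound exposure.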

[4] = NCI Yeast Anticancer Drug Screen. Data for the mgt1 strain (AID 153); conditions: S. cerevisiae mgt1 mutant growth inhibition, stronger effect = higher value
Outline: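 mgt1 yeast grown with test compound; read-out is growth inhibition versus vehicle-treated cultures.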

[5] = NCI Yeast Anticancer Drug Screen. Data for the rad50 strain (AID 155);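 also: 0% = growth of vehicle-only cultures of the same strain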; conditions: S. cerevisiae rad50 strain growth inhibition, stronger effect = higher value
Outline: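 Vehicle-treated cultures provide the reference for the growth inhibition reported for compound-exposed, repair-deficient yeast.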

[6] = NCI Yeast Anticancer Drug Screen. Data for the mec2-1 strain (AID 157); conditions: S. cerevisiae mec2-1 strain, stronger effect = higher value
Outline: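 Yeast mec2-1 mutant treated with compound. Readout: growth inhibition vs vehicle controls.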

[7] = NCI Yeast Anticancer Drug Screen. Data for the rad14 strain (AID 159);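 also: 0% = growth of vehicle-treated control cultures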; conditions: S. cerevisiae rad14 strain growth inhibition, stronger effect = higher value
Outline: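 Inhibition of growth is reported for a repair-deficient yeast mutant following compound treatment, calculated relative to cultures that received vehicle.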

[8] = NCI Yeast Anticancer Drug Screen. Data for the sgs1 mgt1 strain (AID 161);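 also: 0% = growth of cultures given vehicle only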; conditions: S. cerevisiae sgs1 mgt1 strain, stronger effect = higher value
Outline: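 Genetically altered yeast, compound exposure, growth inhibition relative to vehicle.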

[9] = NCI Yeast Anticancer Drug Screen. Data for the cln2 rad14 strain (AID 165);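 also: 0% = growth equal to vehicle treated cultures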; conditions: S. cerevisiae cln2 rad14 strain, stronger effect = higher value
Outline: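 cln2 rad14 yeast strain; compound exposure; growth inhibition read vs vehicle controls.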

[10] = NCI Yeast Anticancer Drug Screen. Data for the bub3 strain (AID 167); conditions: S. cerevisiae bub3 mutant strain, stronger effect = higher value
Outline: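 Mutant yeast screening strain plus compound; vehicle-treated cultures serve as the 0% inhibition reference.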

[11] = NCI Yeast Anticancer Drug Screen. Data for the wt2 strain (AID 169); conditions: S. cerevisiae wt2 strain growth inhibition, stronger effect = higher value
Outline: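 Read-out: growth inhibition versus vehicle-treated control cultures after compound exposure of the yeast strain.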

[12] = NCI Yeast Anticancer Drug Screen. Data for the mlh1 strain (AID 171);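 also: 0% = growth of vehicle-treated control cultures of the same strain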; conditions: S. cerevisiae mlh1 strain growth inhibition, stronger effect = higher value
Outline: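 Read-out: growth inhibition versus vehicle controls. Strain: engineered yeast with a defined DNA repair or cell cycle defect, compound-treated.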

[13] = NCI Yeast Anticancer Drug Screen. Data for the sgs1 strain (AID 173);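 also: 0% = growth of vehicle-only control cultures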; conditions: S. cerevisiae sgs1 mutant, stronger effect = higher value
Outline: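 Read-out: yeast growth inhibition relative to vehicle controls, following compound exposure of a strain with a defined DNA repair/cell cycle alteration.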

[14] = NCI Yeast Anticancer Drug Screen. Data for the mlh1 rad18 strain (AID 175); conditions: S. cerevisiae mlh1 rad18 strain growth inhibition, stronger effect = higher value
Outline: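 Yeast w/ defined DNA-repair lesions; compound exposure; growth vs vehicle controls → % inhibition.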

[15] = NCI Yeast Anticancer Drug Screen. Data for the rad18 strain (AID 177); conditions: S. cerevisiae rad18 mutant growth inhibition, stronger effect = higher value
Outline: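 Readout: growth inhibition vs vehicle controls. Cells: genetically altered yeast strain, DNA repair defect.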

[16] = at 5.0 µM (retest, dose inferred, filed as 0.5)
[17] = at 50.0 µM (retest, dose inferred, filed as 5.0)

Measured: growth inhibition

O=c1ccc(=O)n(-c2ccccc2)[nH]1
85% (active) and -26.4% (inactive): [6]; at 50.0 µM
79.4% (active) and -20.1% (inactive): [14]; at 50.0 µM
86.2% (active) and -25.4% (inactive): [10]; at 50.0 µM
91.3% (active) and -13.6% (inactive): [8]; at 50.0 µM
inactive: [1]; at 1.2 µM -29% | [1]; at 3.7 µM -11% | [1]; at 11.0 µM 17% | [2]; at 1.2 µM -16% | [2]; at 3.7 µM -10% | [2]; at 11.0 µM 29% | [3]; at 1.2 µM -24% | [3]; at 3.7 µM -5% | [3]; at 11.0 µM 38% | [4]; at 1.2 µM 0% | [4]; at 3.7 µM 19% | [4]; at 11.0 µM 35% | [5]; at 1.2 µM -14% | [5]; at 3.7 µM -3% | [5]; [16] 25% | [5]; at 11.0 µM 28% | [6]; at 1.2 µM -23% | [6]; at 3.7 µM -24% | [6]; [16] -17% | [6]; at 11.0 µM 2% | [7]; at 1.2 µM -12% | [7]; at 3.7 µM -9% | [7]; at 11.0 µM 4% | [7]; at 33.0 µM 60% | [8]; [16] 1% | [9]; [16] 18% | [9]; at 50.0 µM 58.5% and -14.5% | [10]; at 1.2 µM -13% | [10]; at 3.7 µM -23% | [10]; [16] 41% | [10]; at 11.0 µM 2% | [11]; at 1.2 µM -15% | [11]; at 3.7 µM -10% | [11]; at 11.0 µM 1% | [11]; at 33.0 µM 66% | [12]; at 1.2 µM -2% | [12]; at 3.7 µM -4% | [12]; at 11.0 µM 30% | [13]; at 1.2 µM 15% | [13]; at 3.7 µM 27% | [13]; at 11.0 µM 58% | [14]; [16] 38% | [15]; at 1.2 µM -20% | [15]; at 3.7 µM 3% | [15]; at 11.0 µM 47%
85.3% (active) and -33% (inactive): [5]; at 50.0 µM
active: [1]; at 33.0 µM 79% | [1]; at 100.0 µM 97% | [2]; at 33.0 µM 71% | [2]; at 100.0 µM 95% | [3]; at 33.0 µM 75% | [3]; at 100.0 µM 87% | [4]; at 33.0 µM 70% | [4]; at 100.0 µM 97% | [5]; at 33.0 µM 82% | [5]; [17] 90% | [5]; at 100.0 µM 95% | [6]; at 33.0 µM 78% | [6]; [17] 95% | [6]; at 100.0 µM 98% | [7]; at 100.0 µM 96% | [8]; [17] 84% | [9]; [17] 79% | [10]; at 33.0 µM 83% | [10]; [17] 97% | [10]; at 100.0 µM 98% | [11]; at 100.0 µM 93% | [12]; at 33.0 µM 87% | [12]; at 100.0 µM 99% | [13]; at 33.0 µM 89% | [13]; at 100.0 µM 98% | [14]; [17] 95% | [15]; at 33.0 µM 84% | [15]; at 100.0 µM 94%

CC(C)CN(CC(C)C)C(=O)c1ccc(Cl)c(Cl)c1
inactive: [1]; at 1.2 µM -4% | [1]; at 3.7 µM 0% | [1]; at 11.0 µM 6% | [2]; at 1.2 µM -3% | [2]; at 3.7 µM -3% | [2]; at 11.0 µM -3% | [2]; at 33.0 µM 63% | [3]; at 1.2 µM -2% | [3]; at 3.7 µM 0% | [3]; at 11.0 µM 2% | [3]; at 33.0 µM 6% | [3]; at 100.0 µM 3% | [4]; at 1.2 µM 2% | [4]; at 3.7 µM 2% | [4]; at 11.0 µM 1% | [4]; at 33.0 µM 21% | [5]; at 1.2 µM -2% | [5]; at 3.7 µM 4% | [5]; [16] -10% | [5]; at 11.0 µM 6% | [6]; at 1.2 µM -1% | [6]; at 3.7 µM 1% | [6]; [16] 6% | [6]; at 11.0 µM 0% | [7]; at 1.2 µM -2% | [7]; at 3.7 µM -1% | [7]; at 11.0 µM 9% | [7]; at 33.0 µM 31% | [8]; [16] -3% | [9]; [16] -29% | [9]; [17] 50% | [10]; at 1.2 µM 4% | [10]; at 3.7 µM 3% | [10]; [16] -18% | [10]; at 11.0 µM 8% | [10]; at 33.0 µM 25% | [10]; [17] 22% | [12]; at 1.2 µM 0% | [12]; at 3.7 µM 2% | [12]; at 11.0 µM 5% | [12]; at 33.0 µM 39% | [13]; at 1.2 µM 0% | [13]; at 3.7 µM 3% | [13]; at 11.0 µM 5% | [13]; at 33.0 µM 62% | [14]; [16] -17% | [15]; at 1.2 µM 0% | [15]; at 3.7 µM 4% | [15]; at 11.0 µM 5% | [15]; at 33.0 µM 66%
active: [1]; at 33.0 µM 82% | [1]; at 100.0 µM 98% | [2]; at 100.0 µM 98% | [4]; at 100.0 µM 98% | [5]; at 33.0 µM 85% | [5]; [17] 94% | [5]; at 50.0 µM 94.7% | [5]; at 100.0 µM 99% | [6]; at 33.0 µM 82% | [6]; [17] 76% | [6]; at 50.0 µM 98% | [6]; at 100.0 µM 99% | [7]; at 100.0 µM 99% | [8]; [17] 83% | [8]; at 50.0 µM 95.8% | [9]; at 50.0 µM 93.2% | [10]; at 50.0 µM 83% | [10]; at 100.0 µM 99% | [12]; at 100.0 µM 98% | [13]; at 100.0 µM 99% | [14]; [17] 96% | [14]; at 50.0 µM 97.5% | [15]; at 100.0 µM 99%

CNC(=O)OCc1c(COC(=O)NC)c2n(c1C)-c1ccc(OC)cc1CCC2
inactive: [1]; at 1.2 µM -18% | [1]; at 3.7 µM -24% | [1]; at 11.0 µM -20% | [2]; at 1.2 µM -45% | [2]; at 3.7 µM -53% | [2]; at 11.0 µM -57% | [3]; at 1.2 µM -6% | [3]; at 3.7 µM -7% | [3]; at 11.0 µM -8% | [3]; at 33.0 µM 6% | [3]; at 100.0 µM 15% | [4]; at 1.2 µM -32% | [4]; at 3.7 µM -35% | [4]; at 11.0 µM -34% | [5]; at 1.2 µM -35% | [5]; at 3.7 µM -38% | [5]; [16] 25% | [5]; at 11.0 µM -43% | [6]; at 1.2 µM -61% | [6]; at 3.7 µM -29%
active: [1]; at 33.0 µM 96% | [1]; at 100.0 µM 99% | [2]; at 33.0 µM 96% | [2]; at 100.0 µM 100% | [4]; at 33.0 µM 98% | [4]; at 100.0 µM 99% | [5]; at 33.0 µM 95% | [5]; [17] 99% | [5]; at 50.0 µM 85.7% | [5]; at 100.0 µM 99%
